Bioassay records (PubChem)
Only some compounds are listed: those with a hit (about 3.2% of all), similar ones and a draw of the others.
p53null 32C kill: kills p53 null cells at the permissive temperature; H1299-neo p53 null cells, ATP luminescence, 24 h, 32C; Potency, µM (top dose mostly 46.1 µM), most hits filed as cytotoxic; 55,000 tested, 0.62% active; AID 903; further: nearly all actives have a fitted effect of over 55% in size
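Luminescent ATP readout gave cell viability of p53-null H1299-neo cells after a 24 h compound exposure at the permissive 32C. Titrations ran up to 46 uM, and AC50s were fitted with the standard Hill equation.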
PMP22 txn: modulates PMP22 transcription in S16 Schwann cells | S16 Pmp22-F2sN Schwann cells, FLuc/NLuc coincidence luminescence, 24 h | Potency, µM (titrated, usually from 57.5 µM), usual class: inhibitors | 43,000 tested, 2% active; active means clear falling dose curves in both reporters; inconclusive means both reporters move, but less clearly or upward; inactive means either reporter flat; the % is the NLuc reporter signal
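S16(c9) Schwann cells with FLuc/NLuc coincidence reporter in the Pmp22 3' UTR; compounds pin-transferred, 24 h at 37C. Dual-luciferase read: FLuc first, then NLuc after Stop&Glo, each 10 min at room temperature.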
S16 viability: S16 Schwann cell cytotoxicity. 43,000 tested, 0.48% active. Potency, µM (series often up to 57.5 µM), actives largely listed as cytotoxic. S16 Pmp22-F2sN Schwann cells (luciferase reporters placed in the Pmp22 gene) viability, CellTiter-Glo, 24 h; further: nearly all actives have a fitted effect of over 65% in size
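CellTiter-Glo counter-screen, qHTS, 1536-well. Cells: S16(c9) Pmp22-F2sN, 500-1,000/well in DMEM + 10% FBS. Cpd 23 nL pin transfer, 24 h, 37C/5% CO2. Read: luminescence, CCD imager.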
p53null 39C tox: kills p53 null cells at the nonpermissive temperature. H1299 p53-null (neo) cells, 39C, ATPlite viability, 24 h. Potency, µM (top dose mostly 46.1 µM), usual class: cytotoxic. 55,000 tested, 0.97% active. AID 904; further: nearly all actives have a fitted effect of over 50% in size
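Temperature-shift cytotoxicity format: compound titrations on p53-null or A138V-expressing H1299 cells held 24 hr at 39C, cell ATP then measured, AC50 from Hill model.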
mTORC1 inh: mTORC1 pathway inhibition measured by phospho-rpS6; 44,000 tested, 0.78% active; Potency, µM (series often up to 38.3 µM), usual class: inhibitors; AID 493208; Tsc2-/- p53-/- MEF, phospho-rpS6 immunofluorescence/PI, 24 h; further: nearly all actives have a fitted effect of over 50% in size
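Plate MEFs (Tsc2-/-, p53-/-, empty vector) in DMEM/10% FBS; after 24 h add compound, incubate 24 h at 37 degree Celsius; fix in PFA/TX-100, block, stain phospho-rpS6 and 10 uM PI; scan at 488 nm; report % positive cells.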
NLuc sat counter: inhibits NanoLuc at saturating substrate, PMP22 counter-screen; shares compounds with PMP22 txn; Secreted NLuc enzyme (filtered S16 cell medium), Nano-Glo luminescence; Potency, µM (top dose mostly 57.5 µM), usual class: inhibitors; 690 tested, 4% active; AID 1508638
NLuc Km ctr: inhibits NanoLuc under Km conditions, PMP22 counter-screen; shares compounds with PMP22 txn; secreted NLuc enzyme, coelenterazine luminescence, Km conditions; Potency, µM (highest dose often 57.5 µM), usual class: inhibitors; 690 tested, 5% active; AID 1508639
FLuc counter: inhibits firefly luciferase, PMP22 counter-screen; 690 tested, under 10 active; shares compounds with PMP22 txn; AID 1508640; purified P. pyralis FLuc, luminescence, 10 min; Potency, µM (titrated, usually from 57.5 µM), usual class: inhibitors
Target sequence (P08659 whole entry, looked up): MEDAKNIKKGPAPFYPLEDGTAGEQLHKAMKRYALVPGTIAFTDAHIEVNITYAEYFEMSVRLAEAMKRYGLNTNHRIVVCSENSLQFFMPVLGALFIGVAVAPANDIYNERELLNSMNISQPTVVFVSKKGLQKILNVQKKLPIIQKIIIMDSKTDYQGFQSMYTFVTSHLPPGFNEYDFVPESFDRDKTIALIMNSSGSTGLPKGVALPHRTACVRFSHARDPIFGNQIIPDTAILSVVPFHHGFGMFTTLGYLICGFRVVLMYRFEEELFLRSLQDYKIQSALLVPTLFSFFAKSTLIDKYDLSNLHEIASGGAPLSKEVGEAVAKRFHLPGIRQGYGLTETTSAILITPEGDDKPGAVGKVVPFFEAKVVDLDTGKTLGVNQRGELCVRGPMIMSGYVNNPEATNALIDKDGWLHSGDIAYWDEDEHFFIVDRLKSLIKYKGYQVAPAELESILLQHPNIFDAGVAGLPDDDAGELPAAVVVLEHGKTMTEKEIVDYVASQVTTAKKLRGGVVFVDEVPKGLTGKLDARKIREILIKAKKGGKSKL
S16 F2sN tox cnf: S16 Schwann cell cytotoxicity, confirmatory; shares compounds with PMP22 txn; S16 Schwann cells viability, CellTiter-Glo ATP luminescence, 24 h; Potency, µM (top dose mostly 57.5 µM), usual class: cytotoxic; 690 tested, 7% active
PMP22 txn conf: confirmation of modulators of PMP22 gene transcription in S16 cells; 690 tested, 22% active; Potency, µM (top dose mostly 57.5 µM), usual class: inhibitors; S16 Schwann cells Pmp22-F2sN, dual luciferase, 24 h; shares compounds with PMP22 txn; AID 1508646; active means clear falling dose curves in both reporters; inconclusive means both reporters move, but less clearly or upward; inactive means either reporter flat; the % is the FLuc reporter signal
PMP22 prot conf: confirmation of modulators of rat PMP22 protein expression | Potency, µM (titrated, usually from 27.9 µM), most hits filed as inhibitors | shares compounds with PMP22 txn | S16 Schwann cells Pmp22-HiBiT, luminescence, 48 h | 95 tested, under 10 active | AID 1508647
Target sequence (P25094 whole entry, looked up): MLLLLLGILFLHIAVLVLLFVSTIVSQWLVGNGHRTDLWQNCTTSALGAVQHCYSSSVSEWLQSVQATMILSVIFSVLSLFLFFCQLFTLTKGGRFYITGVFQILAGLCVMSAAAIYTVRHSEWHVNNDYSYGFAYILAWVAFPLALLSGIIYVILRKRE
Hits are given with their value; – = inactive; ? = inconclusive; · = not tested or not shown. Unless noted, the call rests on the fitted dose curve; in most records, active means well fitted curve in the direction sought with a large enough effect; inconclusive means small, poorly fitted or top-dose-only effect, or another doubt; inactive means no such curve, though single readings can be large; an effect the other way counts as inactive or inconclusive.

SMILES | p53null 32C kill | PMP22 txn | S16 viability | p53null 39C tox | mTORC1 inh | NLuc sat counter | NLuc Km ctr | FLuc counter | S16 F2sN tox cnf | PMP22 txn conf | others
CCN1CCOC(=O)C1CC(=O)Nc1cccc(OC)c1 (configuration not stated) | · | 13µM | ? | · | 21µM | – | – | – | ? | ?
CSc1nc2sc3c(c2c(=O)n1-c1ccc(C)cc1)CCCC3 | – | 14µM | – | – | – | 4.8µM | ? | – | – | ?
CC(=O)Nc1cccc(NC(=O)C(=O)NCCc2sc(-c3ccccc3)nc2C)c1 | – | 2.5µM | – | – | ? | – | ? | – | – | 3.6µM
O=C(NCCCN1CCN(c2ccccc2)CC1)c1ccc2nc(Cc3ccccc3)oc2c1 | – | ? | ? | – | – | · | · | · | · | ·
CCN(C(=O)Cn1c(=O)n(Cc2ccc3c(c2)OCO3)c(=O)c2ccc(C(=O)NC3CCCCC3)cc21)c1cccc(C)c1 | – | – | – | – | – | · | · | · | · | ·
O=C(Nc1cccc(NC(=O)c2ccccc2F)c1)c1ccccc1 | – | – | ? | – | – | · | · | · | · | ·
CCn1c(CN2CCCCC2)nc2cc(NC(=O)COc3ccccc3C(C)(C)C)ccc21 | – | 14µM | – | – | – | – | – | – | – | ?
CCOc1ccccc1NC(=O)c1c(NC(=O)COc2ccc(Cl)cc2)sc2c1CCCCC2 | – | – | – | – | – | · | · | · | · | ·
COc1ccc(NS(=O)(=O)c2ccc3c(c2)CC(C)N3C(=O)C2CCC2)cc1OC (configuration not stated) | – | 3µM | – | – | – | – | ? | – | – | ?
CCCN1C(C(=O)c2ccccc2)=C(OC(=O)c2ccc(OC)cc2)c2ccccc2S1(=O)=O | – | ? | – | – | – | · | · | · | · | ·
Cc1ccc2nc3c(c(Nc4ccc(C)c(C)c4)c2c1)CCC3 | – | 19µM | ? | – | – | – | – | – | – | ?
CCOc1ccccc1NC(=O)C(=O)NCCc1sc(-c2cccc(F)c2)nc1C | – | ? | – | – | – | – | – | – | – | ?
Cc1ccc(NC(=O)Cn2c(=O)n(-c3ccc(C)cc3)c(=O)c3ccc(C(=O)NCc4ccccc4Cl)cc32)cc1 | – | 4.5µM | ? | ? | – | – | – | – | 22µM | 5.1µM | PMP22 prot conf=?
CCCCOc1ccc(C(C)NC(=O)c2cccc(Nc3nc4ccccc4n4nnnc34)c2)cc1 (configuration not stated) | – | 5.3µM | ? | – | – | – | – | – | 27µM | 10µM
COc1ccc(-c2cc(C(F)(F)F)n3nc(C)c(-c4ccccc4)c3n2)cc1OC | – | 11µM | – | – | – | – | – | – | – | ?
COc1ccc(NC(=O)CCn2c(=O)c3cccn3c3cccnc32)c(OC)c1 | – | – | – | – | – | · | · | · | · | ·
Cc1ccccc1NS(=O)(=O)c1ccc2c(c1)NC(=O)CCS2 | – | – | – | – | – | · | · | · | · | ·
O=C(NC1CCCCC1)c1ccc(S(=O)(=O)N2CCCC2)cc1 | – | · | · | – | · | · | · | · | · | ·
O=c1oc2ccccc2cc1-c1cn2cc(Cc3ccc(Br)cc3)sc2n1 | – | ? | – | ? | – | – | – | – | – | ?
O=C(CSc1nc(=O)n(Cc2ccncc2)c2c1CCC2)Nc1cccc(F)c1 | – | ? | – | – | – | · | · | · | · | ·
CCCNC(=O)N1[C@H](c2ccc(C)s2)[C@@H](C)C(=O)[C@@H](C)[C@@H]1c1ccc(C)s1 | – | ? | – | – | ? | · | · | · | · | ·
Cc1cc(-c2ccc(S(=O)(=O)Nc3cccc(Cl)c3C)cc2)on1 | – | · | · | – | – | · | · | · | · | ·
COc1ccc(N(C(=O)c2cc(OC)c(OC)c(OC)c2)S(=O)(=O)c2ccc(C)cc2)cc1 | – | 19µM | ? | – | – | – | – | – | – | –
O=C(Cn1cc(C(=O)c2ccco2)c2ccccc21)Nc1ccccc1C(F)(F)F | – | 12µM | – | – | – | – | – | – | – | –
CC1CCN(S(=O)(=O)c2ccc3c(c2)N(CC(=O)NCC(C)c2ccccc2)C(=O)CO3)CC1 (configuration not stated) | – | – | – | – | – | · | · | · | · | ·
SMILES | p53null 32C kill | PMP22 txn | S16 viability | p53null 39C tox | mTORC1 inh | NLuc sat counter | NLuc Km ctr | FLuc counter | S16 F2sN tox cnf | PMP22 txn conf | others
O=C(Cn1c(-c2cccs2)cc2cc(F)ccc21)NCCCN1CCN(c2ccc(F)cc2)CC1 | – | ? | – | – | – | · | · | · | · | · | PMP22 prot conf=–
CCc1ccccc1Nc1cc(C(=O)NCCCN(C)C2CCCCC2)c2ccccc2n1 | – | 20µM | ? | – | ? | – | – | – | ? | ?
CCN1CCOC(=O)C1CC(=O)Nc1cc(Cl)ccc1C (configuration not stated) | · | 11µM | ? | · | ? | – | – | – | ? | ?
CCOc1ccc(CNC(=O)CCC(=O)N2CC3CCCN3c3ccccc32)cc1 (configuration not stated) | – | – | – | – | – | · | · | · | · | ·
CCN1CCN(c2ccc(NS(=O)(=O)c3c(C)nc4sccn4c3=O)cc2Cl)CC1 | – | 8.9µM | – | – | – | – | – | – | ? | –
CCCCNc1oc(-c2ccc(COc3ccc(OC)cc3)o2)nc1C#N | – | – | – | – | – | · | · | · | · | ·
CCCCNc1sc(S(=O)(=O)CCC)nc1S(=O)(=O)c1ccc(C)cc1 | – | – | – | – | – | · | · | · | · | ·
Cc1ccc(-n2c3c(c(=O)[nH]c2=O)C(NC(=O)C(C)(C)C)(C(F)(F)F)C(=O)N3)cc1 (configuration not stated) | – | – | – | – | – | · | · | · | · | ·
